# Source: PubChem (National Center for Advancing Translational Sciences (NCATS))
# Most compounds without a hit are left out; they make up all but 19% or so of the library.
# HT1080-NT tox: kills 2HG-producing HT-1080-NT fibrosarcoma cells | HT-1080-NT fibrosarcoma viability, CellTiter-Glo ATP luminescence, 48 h | Potency, µM (doses to about 46.1 µM), inactives show at the highest dose activity, negative = less viability, hits mostly cytotoxic | 360,000 compounds, 1.6% hits;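 further: NT is the 2HG producing partner of a matched IDH1 knockdown line; 0% = DMSO-treated cells and -100% = media-only wells without cells; nearly all actives have a fitted effect of over 55% in size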
#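 HT-1080-NT; 750 cells/well; 5% FBS RPMI; 48 h compound, 37 degrees C; CellTiter-Glo luminescence; curve fitting and curve-class assignment.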
# KB-V1 MDR tox: kills drug-selected multidrug resistant KB-V1 cells | AID 1347076 | KB-V1 MDR cells viability, CellTiter-Glo, 72 h | Potency, µM (doses to about 46.1 µM), hits mostly cytotoxic | 400,000 compounds, 3.4% hits; further: nearly all actives have a fitted effect of over 60% in size
#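 Readout: CellTiter-Glo luminescence, 10 min after addition. Cells: KB-V1 MDR subline, 72 h at 37 degrees C with compound. Analysis: corrected, normalized data fitted to concentration-effect curves.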
# DT40 TDP1 CPT: growth inhibition of DT40 Tdp1-/-;hTDP1 cells with camptothecin (screen for TDP1 inhibitors); Potency, µM (titrated, usually from 46.2 µM), for the others: at the top dose activity change, negative = growth inhibition, most hits filed as inhibitors; chicken DT40 Tdp1-/-;hTDP1 cells + 20 nM CPT, ATP luminescence, 48 h; 420,000 compounds, 12% hits; further: nearly all actives have a fitted effect of over 55% in size
#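 Cell growth measured by CellTiter-Glo luminescence after a minimum 48 h, 37 C compound exposure with 20 nM CPT in Tdp1-knockout DT40 cells stably expressing hTDP1, seeded 400/well; qHTS titration format.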
# KB-3-1 cytotox: KB-3-1 parental cell cytotoxicity; Potency, µM (top dose mostly 46.1 µM), actives largely listed as cytotoxic; 400,000 compounds, 1.4% hits; KB-3-1 viability, CellTiter-Glo ATP luminescence, 72 h; further: nearly all actives have a fitted effect of over 60% in size
#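 Luminescent ATP read-out (CellTiter-Glo) measures survival of drug-naive KB-3-1 cells after 72 h compound exposure at 37 °C. Titration series was screened from lowest to highest concentration, with DMSO vehicle plates as background controls.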
# TDP1 cell noCPT: qHTS for Inhibitors of human tyrosyl-DNA phosphodiesterase 1 (TDP1): qHTS in cells in absence of CPT; DT40 Tdp1-/- hTDP1 cells, no CPT, ATP luminescence, 48 h; Potency, µM (top dose mostly 46.2 µM), for inactives: at the highest dose activity change, negative = growth inhibition, usual class: inhibitors; 420,000 compounds, 15% hits; AID 686978, 2013; further: nearly all actives have a fitted effect of over 55% in size
#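 Growth of hTDP1-complemented DT40 Tdp1-knockout cells is measured by ATP luminescence after at least 48 hr compound exposure at 37 °C, with DMSO substituting for the 20 nM CPT used in the parallel screen.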
# HT1080 IDH1KD tx: kills HT-1080 cells with IDH1 knockdown | HT-1080 IDH1 knockdown viability, ATP luminescence, 48 h | Potency, µM (top dose mostly 46.1 µM), for the others: at the highest dose activity, negative = toxicity, hits mostly cytotoxic | 360,000 compounds, 2% hits | AID 686971;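 further: 0% = DMSO wells and -100% = cell-free medium wells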
#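 HT-1080-IDH1KD cells (IDH1 knocked down), 750/well in RPMI with 5% FBS, treated with compound 48 h at 37 degrees C. Viability by CellTiter-Glo luminescence, normalised to DMSO and no-cell wells; concentration-response curves classed.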
# An asterisk follows results filed as active; i = inactive; u = inconclusive; x = no result shown; ! = a repeat was not active; [ ] = dose if it differs, or a comment. The call rests on the fitted dose curve; in most records, active means well fitted curve in the direction sought with a large enough effect; inconclusive means small, poorly fitted or top-dose-only effect, or another doubt; inactive means no such curve, though single readings can be large; an effect the other way counts as inactive or inconclusive. Unless noted, on the % scale 0 is the no-effect control and ±100 the full control effect; potency means the concentration at half of the fitted maximal effect.
SMILES,HT1080-NT tox,KB-V1 MDR tox,DT40 TDP1 CPT,KB-3-1 cytotox,TDP1 cell noCPT,HT1080 IDH1KD tx
CCCc1cc(=O)[nH]c(SCC(=O)c2ccc3c(c2)NC(=O)CO3)n1,-3%,i,-4%,i,-20%,2%
O=C(CCC(=O)N1CCN(c2ccc(F)cc2)CC1)c1ccc(Cl)cc1,10%,i,u,i,u,5%
CN1CCN(C(=O)CCCN2C(=O)/C(=C/c3cccc(Br)c3)SC2=S)CC1,u,u,-22%,u,u,18µM*
Cc1ccc(-c2c(C(=O)c3ccc(Br)cc3)[nH]c(N)c2C(=O)NCc2ccc(Cl)cc2)cc1,24%,i,3%,i,-16%,15%
CCOC(=O)c1c(C)n(-c2ccc(OC)cc2)c2ccc(O)c(CN(C)C)c12,u,u,26µM*,u,16µM*,21µM*
COC(=O)[C@@H]1CCCN1C(=O)c1c(OC)cc(=O)n2c1CCN(Cc1ccc3c(c1)OCCO3)CC2,x,x,-5%,x,-1%,x
Cn1c(=O)c2[nH]c(SCCN)nc2n(C)c1=S,11%,i,5%,i,10%,18%
CCc1nnc(NC(=O)CSc2nc(-c3ccccc3)cc(-c3ccc(OC)cc3)c2C#N)s1,17%,i,23µM*,i,21µM*,18%
Cc1cc(=O)n(Cc2ccccc2)c2ccccc12,-2%,i,u,i,u,10%
CCOC(=O)C1(Cc2cccc(F)c2)CCN(Cc2cn(CC)nc2C)CC1,4%,u,1%,i,u,-12%
Cc1nn(C)c(C)c1NC(=O)c1ccccc1NC(=O)Nc1ccccc1,0%,i,10%,i,0%,1%
Cc1ccc(S(=O)(=O)CCC(=O)NCCN2C(=O)S/C(=C\c3ccccc3)C2=O)cc1,-8%,12µM*,u,i,u,-12%
COc1ccc(C(=O)N2CCC[C@@]3(CCN(C(=O)Nc4ccccc4)C3)C2)cc1,x,x,-27%,x,u,x
Cc1cc(C)n2c(Br)c(CSc3nc4ccccc4o3)nc2n1,-5%,21µM*,u,i,u,2%
O=C(Nc1cccc(S(=O)(=O)C(F)F)c1)c1ccc(Cl)c(S(=O)(=O)N2CCOCC2)c1,-9%,u,16µM*,i,18µM*,-12%
Cc1ccccc1-c1nc(NCC2CC2)nc2ccsc12,-1%,i,23µM*,i,u,-12%
Cc1ccccc1-n1c(SCC(=O)c2c(N)n(C)c(=O)n(C)c2=O)nnc1-c1cccnc1,13%,i,-13%,i,-21%,14%
CC(NS(=O)(=O)c1ccc(OCC(=O)Nc2cccc([N+](=O)[O-])c2)cc1)c1ccccc1 (stereo not drawn),-29%,u,u,i,21µM*,u
O=C1[C@H]2[C@@H](c3ccc(C(F)(F)F)cc3)N[C@]3(CCCN(Cc4ccc(F)cc4)C3=O)[C@H]2C(=O)N1Cc1ccccc1,-4%,u,u,i,u,-5%
COc1cc(/C=N/NC2=NS(=O)(=O)c3ccccc32)cc(OC)c1OC,7%,i,20%,i,-10%,7%
Cc1ccc(-c2nnc(NC(=O)Cc3ccc(F)cc3)o2)c(C)c1,4%,i,10µM*,u,12µM*,-1%
COc1ccc(-n2nc(C(=O)N3CCN(c4ccccc4OC)CC3)c3c4ccccc4n(C)c3c2=O)cc1Cl,x,i,-19%,i,-25%,x
CCCc1cc(=O)[nH]c(-n2[nH]c3c(c2=O)CCCC3)n1,u,i,16µM*,u,21µM*,u
CCOC(=O)CCCCCC(=O)Nc1ccc2c(c1)C(=O)N([C@@H](C)CO)C[C@H](C)[C@H](CN(C)C(=O)c1ccccc1)OCCCC[C@H](C)O2,0%,i,-10%,i,u,3%
CCOc1ccc(Nc2c(S(=O)(=O)c3ccccc3)cnc3ccc(F)cc23)cc1,x,i,u,i,u,x
SMILES,HT1080-NT tox,KB-V1 MDR tox,DT40 TDP1 CPT,KB-3-1 cytotox,TDP1 cell noCPT,HT1080 IDH1KD tx
CC1=N/C(=C\c2ccc([N+](=O)[O-])cc2)C(=O)N1c1cc(Cl)ccc1C,-5%,i,10µM*,i,9.2µM*,0%
CCOC(=O)c1cc(OC(=O)c2cccc(Cl)c2)n(-c2ccccc2)n1,x,x,-13%,x,-6%,x
CC1CC1c1ccc(/C=C(\C#N)C(=O)Nc2ccc(Cl)cc2)o1 (stereo not drawn),-7%,u,u,u,16µM*,u
COc1ccc(NC(=O)CC2NCCNC2=O)c(OC)c1 (stereo not drawn),x,i,1%,i,-15%,x
O=C(CCSCc1ccccc1Cl)N1CCN(c2cccc(Cl)c2)CC1,-17%,21µM*!,u,i,u,-2%
Cc1ccccc1-c1nc2cc(N)ccc2o1,0%,u,7%,i,-26%,0%
COc1ccc(NS(=O)(=O)c2ccc(-c3coc(C)n3)cc2)cc1OC,3%,i,4.1µM*,u,2.1µM*,0%
COc1cc(OC)cc(OC2(C)CCN(Cc3ccc(OC(C)C)cc3)C2)c1 (stereo not drawn),-6%,i,26µM*,i,23µM*,u
CCOC(=O)[C@]12CCCC=C1N(Cc1ccc3c(c1)OCO3)C(=O)[C@H](CC(=O)NCC13CC4CC(CC(C4)C1)C3)C2,-29%,u,u,u,23µM*,u
O=C(CCNC(=O)N1CC(=O)Nc2ccccc21)NCc1cccc(C(F)(F)F)c1,10%,i,-6%,i,-3%,11%
COc1ccccc1NC(=O)Cc1csc(NC(=S)Nc2ccc(C)cc2)n1,6.3µM*,10µM*,u,u,u,7.1µM*
CCOC(=O)C1CCN(S(=O)(=O)c2ccc3c(c2)NC(=O)C(C)C(=O)N3)CC1 (stereo not drawn),-1%,u,-12%,i,23µM*!,-7%
COc1cccc(NC(=O)N(C)C[C@@H]2Oc3cc(Br)ccc3S(=O)(=O)N([C@@H](C)CO)C[C@H]2C)c1,9%,u,1%,i,-9%,6%
COCCCn1c(-c2ccc(S(=O)(=O)N3CCOCC3)cc2)csc1=Nc1ccccc1,-2%,i,18µM*,u,15µM*,-15%
Cc1ccccc1NC(=O)c1cc(-c2ccco2)nc2ccccc12,-1%,i,-5%,u,u,-1%
O=C(c1cc(-c2ccccn2)nc2ccc(Br)cc12)N1CCN(S(=O)(=O)c2ccccc2)CC1,-5%,i,u,i,u,-2%
CC1(C)CC(Nc2ccc(Nc3ccccc3)cc2)CC(C)(C)N1,u,i,16µM*,i,4.6µM*,-25%
